Experimental data: PubChem BioAssay (EPA / NIEHS)
Records with an inconclusive call do not appear. The source made the active and inactive calls. Rule for the calls, unless noted: active = hit-call score of the fitted dose curve at least 0.9, where 1 is the maximum; inactive = score below 0.9.

Key:
[1] = ATG_PBREM_CIS: Attagene CIS-FACTORIAL HepG2 Assay for human Phenobarbital-responsive Enhancer Module (PBREM) (AID 2282955); conditions: HepG2 PBREM cis-reporter, Attagene multiplexed transcription; actives raise or lower the signal
How it was run: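 Endogenous transcription factor activity was read from reporter transcripts in transiently transfected human HepG2 liver cells after 24 h dosing. RT-PCR products were fluorescently labelled, HpaI-cut and sized by capillary electrophoresis; activity fitted bidirectionally against DMSO baseline.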

[2] = biological target: Paired box protein Pax-6 (Homo sapiens) (UniProt P26367); assay: ATG_Pax6_CIS: Attagene CIS-FACTORIAL HepG2 Assay for human Paired Box 6 (PAX6) (AID 2282956); conditions: HepG2 CIS-FACTORIAL PAX6 reporter transcription, RNA readout; actives raise or lower the signal
How it was run: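 Values derive from bidirectional curve fitting of reporter mRNA signal relative to DMSO. HepG2 cells bearing transfected cis-regulated MRTUs were exposed for 24 h; transcripts were read by RT-PCR and capillary electrophoresis.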

[3] = ATG_PXRE_CIS: Attagene CIS-FACTORIAL HepG2 Assay for human Pregnane X Receptor Element (PXRE) (AID 2282957); conditions: HepG2 Attagene CIS-FACTORIAL PXRE reporter, mRNA; actives raise or lower the signal
How it was run: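 Read-out: fluorescence of reporter-specific RT-PCR products resolved by capillary electrophoresis, fitted bidirectionally relative to DMSO. Human HepG2 liver cells carried transfected cis-promoter reporter units and were exposed to chemicals for 24 h.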

[4] = ATG_PPRE_CIS: Attagene CIS-FACTORIAL HepG2 Assay for human Peroxisome Proliferator-activated Response Element (PPRE) (AID 2282958); conditions: HepG2 PPRE cis-element reporter, Attagene transcription factor profiling; actives raise or lower the signal
How it was run: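 Endogenous PPRE-driven transcription is measured in HepG2 cells carrying transfected multi-reporter constructs. Reporter transcripts are quantified by RT-PCR, HpaI digestion and capillary electrophoresis 24 h after dosing. DMSO baseline, bidirectional fit.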

[5] = ATG_RORE_CIS: Attagene CIS-FACTORIAL HepG2 Assay for human RAR-related Orphan Receptor Element (RORE) (AID 2282959); conditions: HepG2 Attagene cis-factorial RORE reporter, mRNA; actives raise or lower the signal
How it was run: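 RORE reporter transcripts reflecting endogenous factor activity were read after 24 h compound exposure of transfected HepG2 cells, using reverse transcription, PCR, fluorescent labelling and capillary electrophoresis sizing. Gain or loss fitted against DMSO.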

[6] = ATG_Sox_CIS: Attagene CIS-FACTORIAL HepG2 Assay for human SRY-box transcription factor (SOX) (AID 2282960); conditions: HepG2 Attagene cis-factorial SOX reporter, mRNA; actives raise or lower the signal
How it was run: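 Reporter transcripts, measured by RT-PCR and capillary electrophoresis of labelled fragments, report endogenous SOX transcription factor activity. Transiently transfected human HepG2 cells receive chemical for 24 h; changes in either direction are fitted relative to DMSO.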

[7] = biological target: Transcription factor Sp1 (Homo sapiens) (UniProt P08047); assay: ATG_Sp1_CIS: Attagene CIS-FACTORIAL HepG2 Assay for human Specificity Protein 1 (Sp1) (AID 2282961); conditions: HepG2 Sp1 cis-reporter transcription, actives raise or lower the signal
How it was run: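 Read-out is reporter transcript level, measured by RT-PCR and fluorescent capillary electrophoresis after 24 h chemical treatment. System: transiently transfected HepG2 cells reporting endogenous transcription factor activity; gain or loss fitted against DMSO baseline.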

[8] = ATG_SREBP_CIS: Attagene CIS-FACTORIAL HepG2 Assay for human Sterol Regulatory Element Binding (SREBP) (AID 2282962); conditions: HepG2 Attagene cis-factorial SREBP reporter, mRNA; actives raise or lower the signal
How it was run: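 Values derive from bidirectional curve fitting with DMSO as baseline. The underlying measurement is reporter mRNA from cis-element-regulated units in transiently transfected HepG2, quantified by RT-PCR and capillary electrophoresis after 24 h exposure.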

[9] = biological target: Signal transducer and activator of transcription 3 (Homo sapiens) (UniProt P40763); assay: ATG_STAT3_CIS: Attagene CIS-FACTORIAL HepG2 Assay for human Signal Transducer and Activator of Transcription 3 (STAT3) (AID 2282963); conditions: HepG2, Attagene cis-factorial STAT3 reporter transcription; actives raise or lower the signal
How it was run: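 Readout: fluorescent reporter mRNA fragments resolved by capillary electrophoresis. Setup: HepG2 transfected with MRTUs reporting endogenous transcription-factor activity, dosed 24 h. Gain or loss of signal fitted bidirectionally against DMSO control.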

[10] = ATG_TA_CIS: Attagene CIS-FACTORIAL HepG2 Assay for human TA Basal Promoter (AID 2282964); conditions: HepG2 Attagene CIS-factorial TA basal promoter reporter; actives raise or lower the signal
How it was run: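 Read-out: fluorescent reporter-transcript fragments resolved by capillary electrophoresis after RT-PCR and HpaI digestion. Source: HepG2 cells carrying transiently transfected multi-reporter cis constructs, treated 24 h. Endpoint fitted bidirectionally relative to DMSO.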

[11] = ATG_TCF_b_cat_CIS: Attagene CIS-FACTORIAL HepG2 Assay for human T-Cell-Factor with beta-catenin (TCF/b-cat) (AID 2282965); conditions: HepG2 TCF/beta-catenin cis-reporter transcription, actives raise or lower the signal
How it was run: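 HepG2 cells transiently transfected with cis-promoter-driven multiplexed reporter units; reporter mRNA measured 24 h after dosing by RT-PCR, FAM labelling, HpaI digestion and capillary electrophoresis. Bidirectional fitting relative to DMSO baseline.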

[12] = ATG_TAL_CIS: Attagene CIS-FACTORIAL HepG2 Assay for human TAL Basal Promoter (AID 2282966); conditions: HepG2 Attagene cis-factorial TAL promoter reporter; actives raise or lower the signal;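 note: background control endpoint measuring basal TAL promoter reporter mRNA not a specific factor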
How it was run: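 HepG2, transient MRTU transfection, 24 h compound exposure; RNA → oligo(dT) RT → PCR → 6-FAM primer extension → HpaI digest → CE fluorescence. Bidirectional curve fit vs DMSO. Background-control readout.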

[13] = biological target: Estrogen receptor (Homo sapiens) (UniProt P03372); assay: ATG_ERa_TRANS: Attagene TRANS-FACTORIAL HepG2 Assay for human Estrogen Receptor alpha (ERa) (AID 2282970; active = hit-call score of the fitted dose curve at least 0.9, where 1 is the maximum); conditions: HepG2 Attagene TRANS ERa GAL4 reporter, mRNA
How it was run: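 Reporter mRNA induction after 24 hours, detected by fluorescent RT-PCR and capillary electrophoresis, gives the read-out. Cells are HepG2 transiently transfected with GAL4-UAS reporter transcription units responding to chimeric NR-Gal4. Activity is taken as gain of signal over DMSO baseline.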

[14] = biological target: Steroid hormone receptor ERR1 (Homo sapiens) (UniProt P11474); assay: ATG_ERRa_TRANS: Attagene TRANS-FACTORIAL HepG2 Assay for human Estrogen-Related Receptor alpha (ERRa) (AID 2282971; active = hit-call score of the fitted dose curve at least 0.9, where 1 is the maximum); conditions: HepG2 Attagene TRANS reporter, ERRa transactivation
How it was run: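 Transfected HepG2, 24 h dosing, ERRa-Gal4 chimera driving GAL4-UAS reporter. Readout: reporter mRNA via RT-PCR plus capillary electrophoresis (fluorescence). Positive direction vs DMSO control.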

[15] = biological target: X-box-binding protein 1 (Homo sapiens) (UniProt P17861); assay: ATG_Xbp1_CIS: Attagene CIS-FACTORIAL HepG2 Assay for human X-box Binding Protein 1 (XBP1) (AID 2282972); conditions: HepG2 XBP1 cis-element reporter, Attagene multiplex; actives raise or lower the signal
How it was run: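 Human hepatoma HepG2, cis-element reporter system, 24 h treatment; mRNA quantified by RT-PCR/CE fluorescence; fit relative to DMSO.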

[16] = ATG_GAL4_TRANS: Attagene TRANS-FACTORIAL HepG2 Assay for GAL4 (Internal Marker) (AID 2282976; active = hit-call score of the fitted dose curve at least 0.9, where 1 is the maximum); conditions: HepG2 Attagene TRANS GAL4 internal marker reporter
How it was run: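 RT-PCR/capillary electrophoresis readout of reporter mRNA. HepG2, transient MRTU transfection (GAL4-UAS reporters), 24 h compound exposure. Background-control endpoint, positive direction vs DMSO baseline.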

[17] = ATG_TGFb_CIS: Attagene CIS-FACTORIAL HepG2 Assay for human Transforming Growth Factor (TGF) (AID 2282967); conditions: HepG2 Attagene CIS TGFb reporter, mRNA transcription; actives raise or lower the signal
How it was run: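 Transient MRTU transfection of HepG2 (FuGene 6). Dose 24 h. TriZol RNA, oligo(dT) RT, PCR, 6-FAM primer extension, HpaI cut, CE. Bidirectional fit, DMSO = baseline.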

[18] = ATG_VDRE_CIS: Attagene CIS-FACTORIAL HepG2 Assay for human Vitamin D Receptor Element (VDRE) (AID 2282968); conditions: HepG2 VDRE cis-reporter transcription, actives raise or lower the signal
How it was run: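 Transient MRTU transfection of HepG2, 24 h compound exposure. Readout: reporter transcripts via RT-PCR and capillary electrophoresis, fluorescence. Bidirectional fit vs DMSO.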

[19] = ATG_M_19_TRANS: Attagene TRANS-FACTORIAL HepG2 Assay for M19 Transcription Factor (Internal Marker) (AID 2282974; active = hit-call score of the fitted dose curve at least 0.9, where 1 is the maximum); conditions: HepG2 Attagene TRANS-FACTORIAL M19 internal marker reporter
How it was run: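 Background-control readout: after 24 h chemical exposure of transfected HepG2 carrying GAL4-driven reporter units, RNA was reverse-transcribed, amplified, fluorescently labeled and sized by capillary electrophoresis; gain-of-signal fit against DMSO.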

[20] = biological target: Nuclear receptor subfamily 1 group I member 3 (Homo sapiens) (UniProt Q14994); assay: ATG_CAR_TRANS: Attagene TRANS-FACTORIAL HepG2 Assay for human Constitutive Androstane Receptor (CAR) (AID 2282969; active = hit-call score of the fitted dose curve at least 0.9, where 1 is the maximum;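 note: activators raise reporter mRNA above DMSO so AC50 marks induction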); conditions: HepG2 Attagene TRANS-FACTORIAL CAR reporter
How it was run: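 Transiently transfected HepG2, multiplex TRANS reporters (CAR-Gal4 chimera driving GAL4-UAS reporter). 24 h dosing. Readout: reporter transcript by RT-PCR + capillary electrophoresis, fluorescence intensity; positive direction vs DMSO.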

Measured: AC50

Chain of Transcription factor Sp1 (Homo sapiens) (P08047 whole entry, looked up): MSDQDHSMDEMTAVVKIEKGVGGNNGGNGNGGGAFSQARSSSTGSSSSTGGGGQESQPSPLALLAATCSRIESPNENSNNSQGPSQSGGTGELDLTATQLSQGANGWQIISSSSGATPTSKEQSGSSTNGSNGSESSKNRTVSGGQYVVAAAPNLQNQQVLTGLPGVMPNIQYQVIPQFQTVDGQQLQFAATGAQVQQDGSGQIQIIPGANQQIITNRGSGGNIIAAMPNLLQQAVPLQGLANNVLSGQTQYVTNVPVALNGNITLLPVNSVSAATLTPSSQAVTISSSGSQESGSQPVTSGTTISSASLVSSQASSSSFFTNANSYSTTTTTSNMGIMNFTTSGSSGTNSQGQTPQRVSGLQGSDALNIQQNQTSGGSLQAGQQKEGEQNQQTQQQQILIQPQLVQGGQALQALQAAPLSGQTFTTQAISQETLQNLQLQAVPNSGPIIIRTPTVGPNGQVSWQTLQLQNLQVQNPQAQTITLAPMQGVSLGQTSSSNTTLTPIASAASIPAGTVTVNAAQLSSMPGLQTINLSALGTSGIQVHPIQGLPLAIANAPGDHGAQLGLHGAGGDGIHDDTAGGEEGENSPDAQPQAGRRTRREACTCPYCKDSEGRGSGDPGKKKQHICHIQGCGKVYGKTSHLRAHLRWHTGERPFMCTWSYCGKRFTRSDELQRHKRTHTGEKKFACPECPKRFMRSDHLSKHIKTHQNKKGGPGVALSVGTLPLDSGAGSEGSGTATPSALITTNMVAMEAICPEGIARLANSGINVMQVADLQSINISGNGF
Chain of Signal transducer and activator of transcription 3 (Homo sapiens) (P40763 whole entry, looked up, the tested form may be a part): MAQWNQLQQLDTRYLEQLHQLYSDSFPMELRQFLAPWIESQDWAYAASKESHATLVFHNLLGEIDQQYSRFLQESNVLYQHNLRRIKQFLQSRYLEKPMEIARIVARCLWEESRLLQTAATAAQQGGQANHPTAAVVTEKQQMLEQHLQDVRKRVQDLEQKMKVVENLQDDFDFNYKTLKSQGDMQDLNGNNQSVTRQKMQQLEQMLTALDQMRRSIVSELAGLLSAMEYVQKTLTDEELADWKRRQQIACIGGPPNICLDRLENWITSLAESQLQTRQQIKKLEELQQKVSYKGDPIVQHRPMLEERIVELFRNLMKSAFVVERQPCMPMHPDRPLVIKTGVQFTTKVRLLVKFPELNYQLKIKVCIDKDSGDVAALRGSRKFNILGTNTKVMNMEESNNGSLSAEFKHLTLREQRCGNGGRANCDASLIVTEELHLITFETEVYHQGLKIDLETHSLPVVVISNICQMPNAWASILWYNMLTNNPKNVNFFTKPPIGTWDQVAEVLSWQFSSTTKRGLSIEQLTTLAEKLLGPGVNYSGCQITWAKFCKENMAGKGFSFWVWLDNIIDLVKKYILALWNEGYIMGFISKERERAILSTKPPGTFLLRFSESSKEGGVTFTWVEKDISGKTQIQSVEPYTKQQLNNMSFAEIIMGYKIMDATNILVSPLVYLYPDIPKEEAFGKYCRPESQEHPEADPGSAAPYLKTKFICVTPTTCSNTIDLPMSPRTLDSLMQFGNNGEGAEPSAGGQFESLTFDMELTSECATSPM
Chain of Paired box protein Pax-6 (Homo sapiens) (P26367 whole entry, looked up): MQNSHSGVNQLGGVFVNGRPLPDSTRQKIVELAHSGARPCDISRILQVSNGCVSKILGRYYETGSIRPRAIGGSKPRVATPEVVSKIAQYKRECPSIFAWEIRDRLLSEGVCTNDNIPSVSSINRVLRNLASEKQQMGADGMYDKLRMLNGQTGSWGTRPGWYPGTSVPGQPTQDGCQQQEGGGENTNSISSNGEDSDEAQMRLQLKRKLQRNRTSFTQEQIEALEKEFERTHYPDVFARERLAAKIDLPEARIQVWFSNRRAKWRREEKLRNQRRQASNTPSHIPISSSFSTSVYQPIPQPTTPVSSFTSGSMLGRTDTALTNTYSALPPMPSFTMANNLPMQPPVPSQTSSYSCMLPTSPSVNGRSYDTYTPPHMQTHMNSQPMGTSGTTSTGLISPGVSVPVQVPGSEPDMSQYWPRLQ
Chain of Estrogen receptor (Homo sapiens) (P03372 whole entry, looked up, the tested form may be a part): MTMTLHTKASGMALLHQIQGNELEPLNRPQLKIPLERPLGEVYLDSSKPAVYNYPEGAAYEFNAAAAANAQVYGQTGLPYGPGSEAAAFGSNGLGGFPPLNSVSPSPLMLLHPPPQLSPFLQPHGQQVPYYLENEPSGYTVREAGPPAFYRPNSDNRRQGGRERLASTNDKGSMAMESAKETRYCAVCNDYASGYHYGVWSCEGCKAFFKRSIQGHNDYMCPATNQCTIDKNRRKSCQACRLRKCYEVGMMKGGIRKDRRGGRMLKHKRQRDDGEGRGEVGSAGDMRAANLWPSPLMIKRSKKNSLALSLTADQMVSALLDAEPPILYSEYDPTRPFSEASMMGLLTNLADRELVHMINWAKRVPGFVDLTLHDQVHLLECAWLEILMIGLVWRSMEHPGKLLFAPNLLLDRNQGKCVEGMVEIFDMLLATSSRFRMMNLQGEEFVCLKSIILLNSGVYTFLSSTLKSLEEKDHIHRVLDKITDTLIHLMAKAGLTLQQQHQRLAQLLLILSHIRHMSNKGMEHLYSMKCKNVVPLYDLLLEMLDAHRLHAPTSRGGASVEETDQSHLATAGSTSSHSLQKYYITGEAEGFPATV
Chain of X-box-binding protein 1 (Homo sapiens) (P17861 whole entry, looked up): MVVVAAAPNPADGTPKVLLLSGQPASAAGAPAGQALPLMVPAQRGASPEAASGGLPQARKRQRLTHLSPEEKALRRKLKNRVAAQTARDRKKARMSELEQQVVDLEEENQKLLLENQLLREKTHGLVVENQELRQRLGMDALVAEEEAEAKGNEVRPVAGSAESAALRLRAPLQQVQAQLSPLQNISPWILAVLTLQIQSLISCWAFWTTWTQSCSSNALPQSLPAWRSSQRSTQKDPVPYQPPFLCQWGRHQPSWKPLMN
Chain of Steroid hormone receptor ERR1 (Homo sapiens) (P11474 whole entry, looked up, the tested form may be a part): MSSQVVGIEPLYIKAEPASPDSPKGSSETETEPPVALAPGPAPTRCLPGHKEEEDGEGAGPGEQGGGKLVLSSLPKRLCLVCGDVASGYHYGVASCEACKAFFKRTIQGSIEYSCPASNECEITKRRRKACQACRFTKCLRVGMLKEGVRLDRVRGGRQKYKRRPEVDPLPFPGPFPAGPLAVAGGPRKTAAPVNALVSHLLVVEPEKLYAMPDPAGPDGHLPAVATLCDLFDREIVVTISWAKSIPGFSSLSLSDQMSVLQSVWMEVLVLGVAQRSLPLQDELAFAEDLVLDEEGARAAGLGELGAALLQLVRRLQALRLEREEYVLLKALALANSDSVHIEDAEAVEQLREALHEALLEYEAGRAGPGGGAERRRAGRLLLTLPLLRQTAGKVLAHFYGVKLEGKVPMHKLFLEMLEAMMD
Chain of Nuclear receptor subfamily 1 group I member 3 (Homo sapiens) (Q14994 whole entry, looked up, the tested form may be a part): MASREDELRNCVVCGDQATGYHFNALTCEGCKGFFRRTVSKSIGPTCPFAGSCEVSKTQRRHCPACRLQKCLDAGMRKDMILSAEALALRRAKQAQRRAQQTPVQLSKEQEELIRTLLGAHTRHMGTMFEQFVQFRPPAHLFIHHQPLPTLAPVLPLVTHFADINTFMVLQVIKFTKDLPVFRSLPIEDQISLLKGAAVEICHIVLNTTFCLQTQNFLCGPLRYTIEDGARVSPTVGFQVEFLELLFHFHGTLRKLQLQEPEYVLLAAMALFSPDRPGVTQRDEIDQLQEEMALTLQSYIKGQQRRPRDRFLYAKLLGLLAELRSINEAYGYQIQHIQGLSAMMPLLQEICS

O=C(Cl)c1c(Cl)c(Cl)c(C(=O)Cl)c(Cl)c1Cl
active: [3] 27.9 µM
not listed: [17] | [18] | [19] | [20]
inactive: all other assays above

CC(Cl)COP(=O)(OCC(C)Cl)OCC(C)Cl (stereo unspecified)
active: [3] 4.13 µM | [18] 3.75 µM
not listed: [9] | [20]
inactive: all other assays above

CC(C)(CO)C(O)C(=O)NCCCO (stereo unspecified)
not listed: [11] | [13] | [14] | [16] | [19] | [20]
inactive: all other assays above

CCCCCOC(=O)CCCCC
not listed: [16] | [18] | [19] | [20]
inactive: all other assays above

c1ccc(Nc2cccc3ccccc23)cc1
active: [2] 33.4 µM | [3] 8.67 µM | [6] 48.1 µM | [7] 47.1 µM | [8] 60.4 µM | [18] 10.3 µM | [15] 53.5 µM
inactive: [1] | [4] | [5] | [9] | [10] | [12] | [17]

C=C(C)C(=O)OCC(O)COc1ccc(C(C)(C)c2ccc(OCC(O)COC(=O)C(=C)C)cc2)cc1 (stereo unspecified)
active: [2] 42.2 µM | [3] 2.17 µM | [4] 14.7 µM | [6] 65 µM | [8] 51 µM | [10] 28.3 µM | [18] 9.75 µM | [15] 26.3 µM
not listed: [13] | [14] | [19]
inactive: all other assays above

CC/C=C\CCOC(=O)c1ccccc1O
inactive: all assays above

C=CCOC(=O)c1ccc(C(=O)OCC=C)c(C(=O)OCC=C)c1
active: [3] 21 µM | [4] 14.8 µM | [5] 32.5 µM | [18] 41.6 µM
not listed: [14] | [16] | [19] | [20]
inactive: all other assays above
